The values below come from PubChem BioAssay (NCI).

Among the test systems are SR leukemia; RPMI-8226 leukemia; OVCAR-8 ovarian; OVCAR-5 ovarian; OVCAR-4 ovarian; SK-OV-3 ovarian; IGROV1 ovarian; OVCAR-3 ovarian; HS 578T breast; NCI/ADR-RES ovarian.
Holding throughout (test): NCI-60 one-dose screen, 48 h (100 = growth as untreated, 0 = no growth, -100 = all killed)
Details in all cases: 10 µM unless noted

Structures are written as SMILES. This is part of a sample that, as a whole, favours compounds with a hit. Of some 83,000 tested, about 20% had one in any assay.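 In brief: 96-well plates, 48 h treatment, single concentration, percent growth endpoint.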 Values without a mark were called inactive. The source made the active and inactive calls. The calls were made as follows: active = growth percent below 10; inactive = the rest.

`CCCCN(CCCC)CCc1c(C)cc(C)c(CCN(CCCC)CCCC)c1O`: the growth in the assay with SR leukemia was 25.8%; in the assay with RPMI-8226 leukemia, 1.92% (active); in the assay with OVCAR-8 ovarian, 47.5%; in the assay on OVCAR-5 ovarian it was 45.6%; with OVCAR-4 ovarian, 30.8%; with SK-OV-3 ovarian, 25.5%. Moreover, the growth in the assay on IGROV1 ovarian was 32.9%; with OVCAR-3 ovarian, 14.7%; with HS 578T breast, 58.3%; with NCI/ADR-RES ovarian, 75.7%.
Take `COc1cc(C2NC(c3cc(OC)c(OC)c(OC)c3)C(C#N)(C#N)C2(C#N)C#N)cc(OC)c1OC` (stereo not given): the growth in the assay with SR leukemia was 118%; in the assay with RPMI-8226 leukemia it was 102%; in the assay with OVCAR-8 ovarian, 106%; in the assay with OVCAR-5 ovarian, 96.4%; in the assay on OVCAR-4 ovarian, 100%; in the assay with SK-OV-3 ovarian, 102%. Further, the growth in the assay on IGROV1 ovarian is 106%; with OVCAR-3 ovarian, 110%; in the assay with HS 578T breast it was 89.2%; with NCI/ADR-RES ovarian, 97.8%.
In the case of `Clc1nc(Cl)c2ncn(CC3(Cn4cnc5c(Cl)nc(Cl)nc54)COC3)c2n1`, the growth in the assay on SR leukemia is -76.1% (active); in the assay on RPMI-8226 leukemia, -63.5% (active); in the assay on OVCAR-8 ovarian, -83.7% (active); in the assay on OVCAR-5 ovarian, -86% (active); in the assay on OVCAR-4 ovarian it was -87.9% (active); with SK-OV-3 ovarian, -99.8% (active). Besides, the growth is -93.3% (active) with IGROV1 ovarian, -93.3% (active) in the assay on OVCAR-3 ovarian, -43.8% (active) with HS 578T breast and -57.4% (active) with NCI/ADR-RES ovarian.
For `O=C(Nc1ccc(Nc2ncccn2)cc1)NC1C=c2ccccc2=CC1` (stereo not given), the growth was 98.1% with SR leukemia; 100% in the assay with RPMI-8226 leukemia; 98.1% in the assay with OVCAR-8 ovarian; 108% in the assay with OVCAR-5 ovarian; 111% in the assay on OVCAR-4 ovarian; 106% with SK-OV-3 ovarian. For the same compound, the growth in the assay on IGROV1 ovarian is 106%; in the assay with OVCAR-3 ovarian, 107%; in the assay with HS 578T breast, 100%; in the assay with NCI/ADR-RES ovarian, 106%.
Turning to `O=C(O)c1ccc[n+](CC(=O)N2CCN(c3cc4c(cc3F)c(=O)c(C(=O)O)cn4C3CC3)CC2)c1`, the growth in the assay on SR leukemia is 17.2%; with RPMI-8226 leukemia it was 75.4%; in the assay on OVCAR-8 ovarian it was 79.7%; in the assay on OVCAR-5 ovarian it was 107%; with OVCAR-4 ovarian, 60.4%; in the assay with SK-OV-3 ovarian it was 109%. Besides, the growth is 95.8% with IGROV1 ovarian, 55.6% with OVCAR-3 ovarian, 87.9% in the assay on HS 578T breast and 94.7% in the assay with NCI/ADR-RES ovarian.
For the compound `O=C(OC(OC(=O)c1cc(Cl)cc(Cl)c1)c1cccc2ccccc12)c1ccccc1` (stereo not given), the growth in the assay on SR leukemia is 94.5%; in the assay with RPMI-8226 leukemia it was 98%; with OVCAR-8 ovarian, 93.7%; in the assay with OVCAR-5 ovarian, 105%; with OVCAR-4 ovarian, 103%; in the assay on SK-OV-3 ovarian, 101%. Besides, the growth in the assay on IGROV1 ovarian was 96.5%; with OVCAR-3 ovarian, 97.6%; in the assay on HS 578T breast, 98.2%; in the assay with NCI/ADR-RES ovarian it was 99.7%.
Consider `COc1cc(-c2nc3occn3c2-c2ccnc(NCCNS(=O)(=O)c3ccc(Cl)cc3)n2)ccc1F`, for which the growth with SR leukemia is 71.9%; with RPMI-8226 leukemia it was 48.8%; with OVCAR-8 ovarian, 85.4%; with OVCAR-5 ovarian it was 118%; with OVCAR-4 ovarian it was 78.6%; in the assay with SK-OV-3 ovarian, 67.3%. For the same compound, the growth in the assay with IGROV1 ovarian was 64.6%; with OVCAR-3 ovarian, 114%; in the assay with HS 578T breast, 77.8%; in the assay on NCI/ADR-RES ovarian, 82.2%.
For the compound `NC(=O)c1ccc[n+](CC(=O)N2CCN(c3cc4c(cc3F)c(=O)c(C(=O)O)cn4C3CC3)CC2)c1`, the growth with SR leukemia is 32.2%; in the assay on RPMI-8226 leukemia it was 74.3%; in the assay on OVCAR-8 ovarian it was 92.8%; in the assay on OVCAR-5 ovarian, 114%; in the assay on OVCAR-4 ovarian, 74.8%; in the assay on SK-OV-3 ovarian, 117%. Moreover, the growth in the assay with IGROV1 ovarian was 99.4%; in the assay with OVCAR-3 ovarian, 69.4%; in the assay with HS 578T breast it was 91.1%; with NCI/ADR-RES ovarian, 99.8%.
`Nc1c(C(=O)Nc2ccc(Cl)cc2)cc(-c2nc3ccccc3s2)c(=O)n1NS(=O)(=O)c1ccc(Cl)cc1`: the growth with SR leukemia was 95.2%; in the assay on RPMI-8226 leukemia, 92.6%; in the assay on OVCAR-8 ovarian, 100%; in the assay on OVCAR-5 ovarian, 101%; in the assay on OVCAR-4 ovarian, 94.4%; in the assay on SK-OV-3 ovarian, 101%. In addition, the growth in the assay with IGROV1 ovarian was 97.4%; with OVCAR-3 ovarian, 105%; with HS 578T breast, 98.4%; in the assay with NCI/ADR-RES ovarian, 105%.
Take `COc1ccc(Cl)cc1NC(=O)c1c(NC(=O)C(F)(F)C(F)(F)F)sc2c1CCCCC2`: the growth was 4.32% (active) in the assay on SR leukemia; -31.9% (active) in the assay on RPMI-8226 leukemia; 10.5% in the assay on OVCAR-8 ovarian; 21.6% in the assay on OVCAR-5 ovarian; 7.67% (active) with OVCAR-4 ovarian; -19.6% (active) in the assay with SK-OV-3 ovarian. The growth was 20.3% in the assay with IGROV1 ovarian, 6.24% (active) with OVCAR-3 ovarian, -3.45% (active) in the assay with HS 578T breast and 3.81% (active) with NCI/ADR-RES ovarian.
As for `CN1CCN(C(=O)[C@]2(C)CC[C@]3(C)CC[C@]4(C)C(=CC(=O)[C@@H]5[C@@]6(C)CCC(=O)NC(C)(C)[C@@H]6CC[C@]54C)[C@@H]3C2)CC1`, the growth was 77.6% in the assay with SR leukemia; 99.7% in the assay with RPMI-8226 leukemia; 99.8% with OVCAR-8 ovarian; 110% in the assay on OVCAR-5 ovarian; 92.1% with OVCAR-4 ovarian; 91% in the assay with SK-OV-3 ovarian. Moreover, the growth in the assay with IGROV1 ovarian was 99.9%; with OVCAR-3 ovarian, 101%; with HS 578T breast, 88.1%; in the assay with NCI/ADR-RES ovarian, 96.6%.
Consider `Cc1cc(C)c(C=O)c(C)c1`, for which the growth is 105% in the assay with SR leukemia; 89.8% in the assay on RPMI-8226 leukemia; 94.2% in the assay on OVCAR-8 ovarian; 98.5% with OVCAR-5 ovarian; 108% in the assay on OVCAR-4 ovarian; 74.7% in the assay on SK-OV-3 ovarian. Further, the growth in the assay on IGROV1 ovarian was 111%; with OVCAR-3 ovarian, 107%; in the assay with HS 578T breast, 104%; in the assay on NCI/ADR-RES ovarian it was 107%.
As for `COc1ccc(C(O)c2cc3c(N)c(C(=O)Nc4ccccc4)sc3nc2C)cc1` (stereo not given), the growth in the assay with SR leukemia is -15.3% (active); in the assay with RPMI-8226 leukemia it was 5.81% (active); in the assay with OVCAR-8 ovarian, 8.92% (active); with OVCAR-5 ovarian it was 27.1%; with OVCAR-4 ovarian, 42.6%; with SK-OV-3 ovarian, -9.84% (active). In addition, the growth is 12.6% in the assay with IGROV1 ovarian, -16.7% (active) in the assay with OVCAR-3 ovarian, 3.96% (active) with HS 578T breast and 13.7% with NCI/ADR-RES ovarian.
